# Measurements reported in publication PMC11006913.
# Substitutions are numbered along the chain they refer to.
# What was measured:
# Assay in all cases: PBM; 200 nM protein, PBS
# Conditions in all cases: dsDNA, one strand shown
# SIX6 [1] = target: T1, SIX6 (Homo sapiens, UniProt O95475 114-200, L167I)
# T1 sequence: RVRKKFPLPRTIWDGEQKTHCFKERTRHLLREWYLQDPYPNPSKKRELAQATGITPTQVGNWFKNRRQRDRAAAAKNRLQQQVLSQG
# SIX6 [2] = target: T2, SIX6 (Homo sapiens, UniProt O95475 114-200, L143V)
# T2 sequence: T1 sequence with L30V, I54L
# SIX6 [3] = target: T3, SIX6 (Homo sapiens, UniProt O95475 114-200, H141N)
# T3 sequence: T1 sequence with H28N, I54L
# SIX6 [4] = target: T4, SIX6 (Homo sapiens, UniProt O95475 114-200, T165P)
# T4 sequence: T1 sequence with T52P, I54L
# SIX6 [5] = target: T5, SIX6 (Homo sapiens, UniProt O95475 114-200, L167M)
# T5 sequence: T1 sequence with I54M
# SIX6 [6] = target: T6, SIX6 (Homo sapiens, UniProt O95475 114-200, L143M)
# T6 sequence: T1 sequence with L30M, I54L
# SIX6 [7] = target: T7, SIX6 (Homo sapiens, UniProt O95475 114-200, L143I)
# T7 sequence: T1 sequence with L30I, I54L
# SIX6 [8] = target: T8, SIX6 (Homo sapiens, UniProt O95475 114-200, T165G)
# T8 sequence: T1 sequence with T52G, I54L
# SIX6 [9] = target: T9, SIX6 (Homo sapiens, UniProt O95475 114-200, T139Q)
# T9 sequence: T1 sequence with T26Q, I54L
# SIX6 [10] = target: T10, SIX6 (Homo sapiens, UniProt O95475 114-200, T165A)
# T10 sequence: T1 sequence with T52A, I54L
# SIX6 [11] = target: T11, SIX6 (Homo sapiens, UniProt O95475 114-200, L167V)
# T11 sequence: T1 sequence with I54V
# SIX6 [12] = target: T12, SIX6 (Homo sapiens, UniProt O95475 114-200)
# T12 sequence: T1 sequence with I54L
# SIX6 [13] = target: T13, SIX6 (Homo sapiens, UniProt O95475 114-200, T165I)
# T13 sequence: T1 sequence with T52I, I54L
Sequence,binding signal (SIX6 [1]),binding signal (SIX6 [2]),binding signal (SIX6 [3]),binding signal (SIX6 [4]),binding signal (SIX6 [5]),binding signal (SIX6 [6]),binding signal (SIX6 [7]),binding signal (SIX6 [8]),binding signal (SIX6 [9]),binding signal (SIX6 [10]),binding signal (SIX6 [11]),binding signal (SIX6 [12]),binding signal (SIX6 [13])
CCGCAGCG,"8.92 upbm affinity estimate (log intensity, higher = more binding, comparable within an allelic series)","8.95 upbm affinity estimate (log intensity, higher = more binding, comparable within an allelic series)","8.92 upbm affinity estimate (log intensity, higher = more binding, comparable within an allelic series)","9.03 upbm affinity estimate (log intensity, higher = more binding, comparable within an allelic series)","8.98 upbm affinity estimate (log intensity, higher = more binding, comparable within an allelic series)","8.95 upbm affinity estimate (log intensity, higher = more binding, comparable within an allelic series)","8.96 upbm affinity estimate (log intensity, higher = more binding, comparable within an allelic series)","8.86 upbm affinity estimate (log intensity, higher = more binding, comparable within an allelic series)","8.88 upbm affinity estimate (log intensity, higher = more binding, comparable within an allelic series)","8.92 upbm affinity estimate (log intensity, higher = more binding, comparable within an allelic series)","8.99 upbm affinity estimate (log intensity, higher = more binding, comparable within an allelic series)","8.96 upbm affinity estimate (log intensity, higher = more binding, comparable within an allelic series)","8.92 upbm affinity estimate (log intensity, higher = more binding, comparable within an allelic series)"
AGGCCCCG,"8.89 upbm affinity estimate (log intensity, higher = more binding, comparable within an allelic series)","8.82 upbm affinity estimate (log intensity, higher = more binding, comparable within an allelic series)","8.69 upbm affinity estimate (log intensity, higher = more binding, comparable within an allelic series)","8.87 upbm affinity estimate (log intensity, higher = more binding, comparable within an allelic series)","8.92 upbm affinity estimate (log intensity, higher = more binding, comparable within an allelic series)","8.79 upbm affinity estimate (log intensity, higher = more binding, comparable within an allelic series)","8.8 upbm affinity estimate (log intensity, higher = more binding, comparable within an allelic series)","8.83 upbm affinity estimate (log intensity, higher = more binding, comparable within an allelic series)","8.79 upbm affinity estimate (log intensity, higher = more binding, comparable within an allelic series)","8.77 upbm affinity estimate (log intensity, higher = more binding, comparable within an allelic series)","8.67 upbm affinity estimate (log intensity, higher = more binding, comparable within an allelic series)","8.75 upbm affinity estimate (log intensity, higher = more binding, comparable within an allelic series)","8.82 upbm affinity estimate (log intensity, higher = more binding, comparable within an allelic series)"
ACGGGCGG,"8.9 upbm affinity estimate (log intensity, higher = more binding, comparable within an allelic series)","8.8 upbm affinity estimate (log intensity, higher = more binding, comparable within an allelic series)","8.96 upbm affinity estimate (log intensity, higher = more binding, comparable within an allelic series)","8.88 upbm affinity estimate (log intensity, higher = more binding, comparable within an allelic series)","8.9 upbm affinity estimate (log intensity, higher = more binding, comparable within an allelic series)","8.96 upbm affinity estimate (log intensity, higher = more binding, comparable within an allelic series)","8.91 upbm affinity estimate (log intensity, higher = more binding, comparable within an allelic series)","9.03 upbm affinity estimate (log intensity, higher = more binding, comparable within an allelic series)","9.17 upbm affinity estimate (log intensity, higher = more binding, comparable within an allelic series)","9.02 upbm affinity estimate (log intensity, higher = more binding, comparable within an allelic series)","8.77 upbm affinity estimate (log intensity, higher = more binding, comparable within an allelic series)","8.94 upbm affinity estimate (log intensity, higher = more binding, comparable within an allelic series)","8.98 upbm affinity estimate (log intensity, higher = more binding, comparable within an allelic series)"
GTGATATA,"11.3 upbm affinity estimate (log intensity, higher = more binding, comparable within an allelic series)","10.5 upbm affinity estimate (log intensity, higher = more binding, comparable within an allelic series)","11.3 upbm affinity estimate (log intensity, higher = more binding, comparable within an allelic series)","9.96 upbm affinity estimate (log intensity, higher = more binding, comparable within an allelic series)","11 upbm affinity estimate (log intensity, higher = more binding, comparable within an allelic series)","10.9 upbm affinity estimate (log intensity, higher = more binding, comparable within an allelic series)","10.4 upbm affinity estimate (log intensity, higher = more binding, comparable within an allelic series)","11.3 upbm affinity estimate (log intensity, higher = more binding, comparable within an allelic series)","11.1 upbm affinity estimate (log intensity, higher = more binding, comparable within an allelic series)","11.3 upbm affinity estimate (log intensity, higher = more binding, comparable within an allelic series)","11.1 upbm affinity estimate (log intensity, higher = more binding, comparable within an allelic series)","11.1 upbm affinity estimate (log intensity, higher = more binding, comparable within an allelic series)","11.2 upbm affinity estimate (log intensity, higher = more binding, comparable within an allelic series)"
AGGGCCCG,"8.98 upbm affinity estimate (log intensity, higher = more binding, comparable within an allelic series)","8.79 upbm affinity estimate (log intensity, higher = more binding, comparable within an allelic series)","8.98 upbm affinity estimate (log intensity, higher = more binding, comparable within an allelic series)","8.84 upbm affinity estimate (log intensity, higher = more binding, comparable within an allelic series)","8.98 upbm affinity estimate (log intensity, higher = more binding, comparable within an allelic series)","8.93 upbm affinity estimate (log intensity, higher = more binding, comparable within an allelic series)","8.9 upbm affinity estimate (log intensity, higher = more binding, comparable within an allelic series)","8.99 upbm affinity estimate (log intensity, higher = more binding, comparable within an allelic series)","9.07 upbm affinity estimate (log intensity, higher = more binding, comparable within an allelic series)","8.92 upbm affinity estimate (log intensity, higher = more binding, comparable within an allelic series)","8.93 upbm affinity estimate (log intensity, higher = more binding, comparable within an allelic series)","8.95 upbm affinity estimate (log intensity, higher = more binding, comparable within an allelic series)","8.9 upbm affinity estimate (log intensity, higher = more binding, comparable within an allelic series)"
AGCGGTGG,"8.97 upbm affinity estimate (log intensity, higher = more binding, comparable within an allelic series)","8.89 upbm affinity estimate (log intensity, higher = more binding, comparable within an allelic series)","8.96 upbm affinity estimate (log intensity, higher = more binding, comparable within an allelic series)","8.97 upbm affinity estimate (log intensity, higher = more binding, comparable within an allelic series)","8.93 upbm affinity estimate (log intensity, higher = more binding, comparable within an allelic series)","9.05 upbm affinity estimate (log intensity, higher = more binding, comparable within an allelic series)","9 upbm affinity estimate (log intensity, higher = more binding, comparable within an allelic series)","8.94 upbm affinity estimate (log intensity, higher = more binding, comparable within an allelic series)","9.04 upbm affinity estimate (log intensity, higher = more binding, comparable within an allelic series)","8.98 upbm affinity estimate (log intensity, higher = more binding, comparable within an allelic series)","8.84 upbm affinity estimate (log intensity, higher = more binding, comparable within an allelic series)","9.06 upbm affinity estimate (log intensity, higher = more binding, comparable within an allelic series)","8.95 upbm affinity estimate (log intensity, higher = more binding, comparable within an allelic series)"
